The supplement of paper PMC6555819

tested on: VDR:RXRa (NR concentration 270 nM, RXRa partner concentration 90 nM); experiment: PBM binding z-score (relative to random genomic background probes); higher = stronger binding; sequences stand for … in GC…GCGATTGACAGCGTAGAATGAAGG
Procedure: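 Protein-binding microarray (Agilent 4x180K custom design, double-stranded 60-nt probes: 5' GC cap, 34-nt variable region, 24-nt constant primer region; full probe sequence given). Purified or IVT nuclear receptor:RXRα heterodimers (3:1 NR:RXRα, mostly 270:90 nM) or homodimers were incubated for 1 h in PBS with 2% milk and no ligand, then detected with Alexa488 antibodies. Fluorescence from o1-orientation probes (~5 replicates averaged) was converted to z-scores against 500 random hg19 background probes. Variable regions are seed direct-repeat (DR0–DR5) sites, all their single-nucleotide variants and half-site ablations.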

| Sequence | PBM binding z-score |
| --- | --- |
| ACTTACGGGTCAACGAGGTTAGAGCACGCGTATA | 7.15 |
| CAAACTAGGTCACCGGAAGGTCAAAGTGCGCATG | 6.18 |
| GCTGCTAGGTCAACTGATGGTCAGCTACAGCTCG | 1.51 |
| TTACCAAGGTGATCTGAGGTCGTTGATCCAACTC | 4.13 |
| TCATATAGGTAAGACAGGTGAAAGTCGGCATCTA | 0.987 |
| TCAGACAGGTGCAGGTAACTCAGGTACGCAGTCG | 0.362 |
| TGAATGCGGTTAAAGATCAGGGAACGTGGCGTCG | -0.54 |
| CCGAGTGGGGCATAAGGTTACCATAAGCCAGCCC | 0.143 |
| CGTCCAAGGTCATAGGAGGTCCGTGAAGACAGAT | 4.88 |
| ATCTATAGGTAAAGTTCAGTGAAAGATCGATAGA | 1.65 |
| TCTAGTTGGTCACGGAGGTCAAACACGACGGGTA | 6.21 |
| TGAATGAGTTTATAAGATCAGGGAACGTTGCAAA | 1.26 |
| TAGACTAGGTCAGATCGGGCCAGTATACGCTATA | 0.598 |
| GCTAGTTGGTCAGTAAAAGGTCTCACACCGGTCG | -0.141 |
| ATACAAAGGTGATCGTGAGGTCGTTGATACTAAC | 4.59 |
| CCGAGTAGGTTATGGGGCATTCATGCAACGGTGA | 0.118 |
| ATCTCTACGTAACCAAGTTCAGTGAATGCCGAAC | 1.17 |
| GATACAGGGTCAAGGCCATAGTACGCGTATTGAT | 4.21 |
| ATCTCTAGGTAACCAAGTTCATTGAATGCCGAAC | 5.68 |
| CGTTCAAGGTCAATGCTAGGTCAGTGAAAGCATT | 4.78 |

| Sequence | PBM binding z-score |
| --- | --- |
| TAGCCTAGGACAGATCGGGCCAGTATACGCTATA | -0.85 |
| TCATATAGATAAATGCTAGGTGAAAGTCCGATCT | 0.736 |
| TCTAGTTGGTCAAAGGTCACAGACTCGAAATGCG | 5.45 |
| TGTGCTAGGTCAACGATGGTCAGCTAATCTGCTA | 1.65 |
| ATCTCGAGGTAAAAGTTCAGTGAATCCCGAGGAT | 1.7 |
| GTAACGAGGGCAAAGTTGATAGCATCTGTCGACG | 1.53 |
| ATATGTGGGTTAAGGGTCATTCAGGTTGGTTCGC | 5.79 |
| CCTTACGGGTCACTCCAGGTTATAGGATCGGAGT | 4.34 |
| GCTTGTTGATCAAGGTTAAGAAAGACTAAGCTAA | 0.122 |
| CTACCAAGGTGAACAAGGACGTTGATTACTATTC | 3.82 |
| GCGACTGGTGCAAAGCAGGTTACCATAAGGTTGG | -0.134 |
| AGAACGAGGGCACGCTGAGTGGATAGCAGAGTAG | 0.617 |
| ATACCTAGGTGATCGTGAGGTCGTTGATACTAAC | 2.66 |
| ACAGACAGGTGAGTGAAGGTAACACAGCTGGACG | -0.0356 |
| TGTATTAGTTGAAGGGCAACCGACGAGTCCGTTT | 0.926 |
| TCGAGTAGGTTACCAAAGGGGCATTCAGCTTTCT | 0.89 |
| CCTTACGGGTCACTTCAGGTTATAGCATCGGAGT | 4.22 |
| TCGAGTAGGTTAGGGGCATTCCGAATGGCGTCGA | 0.256 |
| CCGGCTGGGGCATAAGGTTACCATAAGCCAGCCC | -0.119 |
| CCTACTGGGCCATCTGGTCATTGATATCAACGTT | -0.267 |
